The values below come from PubChem BioAssay (NCI).

Compounds without any hit were thinned out: in the full panel of roughly 83,000, 20% have a hit.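 Compound tested at a single concentration for 48 hours in 96-well plates; a percent growth value below 10 was scored as active.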 Calls of active or inactive are those of the source.

In the assay the test system is M14 melanoma. As to the kind of experiment: NCI-60 one-dose screen, 48 h (100 = growth as untreated, 0 = no growth, -100 = all killed). The following applies: 10 µM unless noted.
For `CN1CCN(C(=O)[C@]23CCC(C)(C)C[C@H]2C2=CC[C@@H]4[C@@]5(C)C/C(=C/c6ccncc6)C(=O)C(C)(C)[C@@H]5CC[C@@]4(C)[C@]2(C)CC3)CC1`, the growth is 57.4% (inactive). `C=C(C)[C@@H]1CC[C@]2(C(=O)N3CCN(C)CC3)CC[C@]3(C)[C@H](CC[C@@H]4[C@@]5(C)C/C(=C/c6cccnc6)C(=O)C(C)(C)[C@@H]5CC[C@]43C)[C@@H]12`: the growth is 69.5% (inactive). With `N/C(=N\C(N)=N\c1nc2ccccc2s1)c1cccc(Cl)c1`, the growth was 96.1% (inactive).

Take `CCOC(=O)Nc1ccc(-c2ccc3c(c2)NC(=O)/C3=C\c2ccc[nH]2)cc1`: the growth is 103% (inactive). Turning to `CCNC(=O)Oc1ccc(/C(=C(\C)c2ccccc2)c2ccc(OCCN(CC)CC)cc2)cc1`, the growth was 39.7% (inactive). The result for `CCOC(=O)/C(C#N)=C1/NNC(=Nc2cccnc2)S1` reads 95.9% (inactive). As for `COc1cccc(-c2nc3occn3c2-c2ccnc(NCCCNS(=O)(=O)c3ccc(C(F)(F)F)cc3)n2)c1`, the growth is 85.6% (inactive). The result for `CC(=O)Nc1ccc(-n2cnc3cc(-c4ccc(OCCN5CCCCC5)cc4)ccc32)cc1` reads 47.1% (inactive); that for `Cn1ccnc1C(=O)/C=C/c1ccc(CC(=O)Nc2ccc(Cl)cc2)cc1`, 67.7% (inactive). On to `C=CCN1C(=O)/C(=C/C(=O)OC)S/C1=N\NC(=O)c1cc2ccc1/C=C\c1ccc(cc1)/C=C\2`, for which the growth is 78.9% (inactive). Consider `COc1ccc(/C=C(\C#N)n2nc3cccc(F)c3n2)cc1`, for which the growth is 105% (inactive). The result for `N/C(=N\C(N)=N\c1nc2ccccc2s1)c1cnccn1` reads 23.2% (inactive). Under `Cc1c(C(=O)NCCC(=O)NO)sc2ncnc(Nc3ccc(NC(=O)Nc4cccc(C(F)(F)F)c4)cc3)c12` stands 107% (inactive); under `O=C(Nc1ccc(-c2ccc3c(c2)NC(=O)/C3=C\c2ccc[nH]2)cc1)NC1CC1`, 94% (inactive); under `S=c1cc(S)c2cc(Br)ccc2[nH]1`, 90% (inactive). Under `CCCCOc1ccc(/C=N/Nc2cc(C)nc3ccc(Br)cc23)cc1` stands 4.9% (active). Take `N/C(=N\C(N)=N\c1nc2ccccc2s1)c1ccnc(Br)c1`: the growth was 21.5% (inactive). Under `COc1cc(NC(C)CCCNC(=O)CCC(=O)NCCCNCCCCCCCCNCCCNC(=O)CCC(=O)NCCCC(C)Nc2cc(OC)cc3cccnc23)c2ncccc2c1` (stereo unspecified) stands 84.4% (inactive). The result for `COc1cc2nc(-c3ccc(C(F)(F)F)cc3)cc(OCCCN3CCOCC3)c2cc1OC` reads -56% (active); that for `O=C(Cn1c[n+](CC(=O)c2ccc(-c3ccccc3)cc2)c2ccccc21)Nc1cccc2cccnc12`, 28.1% (inactive); that for `CC(Oc1ccc(C(=O)O)cc1C(F)(F)F)c1ccc(Oc2ccccc2)cn1` (stereo unspecified), 103% (inactive). The result for `O=C(Nc1ccc(F)cc1)Nc1ccc(NC(=O)c2cc(Cl)nc3ccccc23)cc1` reads 74.3% (inactive); that for `O=C(CCN1CCCC1)Nc1ccc2c(Nc3ccc(F)cc3)c3ccccc3nc2c1`, -80.7% (active). For `CC(Sc1nc2ccccc2c(=O)n1CCc1ccc(S(N)(=O)=O)cc1)C(=O)Nc1ccc(Cl)cc1` (stereo unspecified), the growth was 105% (inactive).

Turning to `O=C(N/N=C/c1cc2ccccc2n2nnnc12)Nc1ccccc1`, the growth was 102% (inactive).

`CC1(C)CC(=O)C2=C(C1)N(c1ccc(F)cc1F)C(N)=C(C#N)C2c1cc(Br)ccc1F` (stereo unspecified): the growth is 85.1% (inactive).
